The supplement of paper PMC6555819

Key:
Assay in all cases: PBM binding z-score (relative to random genomic background probes); higher = stronger binding; sequences stand for … in GC…GCGATTGACAGCGTAGAATGAAGG
[1] = test system: FXR:RXRa (NR concentration 270 nM, RXRa partner concentration 90 nM)
In short: (§1)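 Antibodies against each partner of ligand-free nuclear receptor dimers (one per run) detected binding on custom Agilent 4×180K protein-binding microarrays after 1 h incubation. The double-stranded probes had 34-nt variable regions carrying direct-repeat seeds, single-nucleotide variants, half-site ablations and random human genomic background sequences. Binding z-scores, from regression-normalized fluorescence, use the random background probes as reference.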

[2] = test system: LXRa:RXRa (NR concentration 270 nM, RXRa partner concentration 90 nM)
In short: as §1

[3] = test system: LXRa homodimer (NR concentration 270 nM)
In short: as §1

[4] = test system: LXRb:RXRa (NR concentration 270 nM, RXRa partner concentration 90 nM)
In short: as §1

[5] = test system: LXRb homodimer (NR concentration 270 nM)
In short: as §1

[6] = test system: PPARa:RXRa (NR concentration 270 nM, RXRa partner concentration 90 nM)
In short: as §1

[7] = test system: PPARg:RXRa (NR concentration 180 nM, RXRa partner concentration 90 nM)
In short: as §1

[8] = test system: PPARg:RXRa 270nM:90nM, anti-RXR (NR concentration 270 nM, RXRa partner concentration 90 nM)
In short: as §1

[9] = test system: PPARg:RXRa 30nM:10nM, anti-RXR (NR concentration 30 nM, RXRa partner concentration 10 nM)
In short: as §1

[10] = test system: PPARg:RXRa 90nM:30nM, anti-RXR (NR concentration 90 nM, RXRa partner concentration 30 nM)
In short: as §1

[11] = test system: PPARg:RXRa DBDmut IVT, anti-RXR (DBD mutation: RXRa K156A/R161A, NR concentration 270 nM, RXRa partner concentration 90 nM)
In short: as §1

[12] = test system: PPARg:RXRa IVT, anti-PPARg (NR concentration 270 nM, RXRa partner concentration 90 nM)
In short: as §1

[13] = test system: PPARg DBDmut:RXRa IVT, anti-PPARg (DBD mutation: PPARg1 K132A/R137A, NR concentration 270 nM, RXRa partner concentration 90 nM)
In short: as §1

[14] = test system: PPARg DBDmut IVT, anti-PPARg (DBD mutation: PPARg1 K132A/R137A, NR concentration 270 nM)
In short: as §1

[15] = test system: PPARg homodimer (NR concentration 180 nM)
In short: as §1

[16] = test system: PXR:RXRa (NR concentration 270 nM, RXRa partner concentration 90 nM)
In short: as §1

[17] = test system: PXR homodimer (NR concentration 270 nM)
In short: as §1

[18] = test system: RARa:RXR (NR concentration 270 nM, RXRa partner concentration 90 nM)
In short: as §1

[19] = test system: RARa homodimer (NR concentration 270 nM)
In short: as §1

[20] = test system: RARb:RXRa (NR concentration 270 nM, RXRa partner concentration 90 nM)
In short: as §1

Row | Sequence | PBM binding z-score [1] | PBM binding z-score [2] | PBM binding z-score [3] | PBM binding z-score [4] | PBM binding z-score [5] | PBM binding z-score [6] | PBM binding z-score [7] | PBM binding z-score [8] | PBM binding z-score [9] | PBM binding z-score [10] | PBM binding z-score [11] | PBM binding z-score [12] | PBM binding z-score [13] | PBM binding z-score [14] | PBM binding z-score [15] | PBM binding z-score [16] | PBM binding z-score [17] | PBM binding z-score [18] | PBM binding z-score [19] | PBM binding z-score [20]
1 | GCTTGTAGATCAAGGTTGAGAAAGACTAAGCTAA | -0.651 | -0.5 | -0.84 | -0.489 | -0.831 | 1.3 | 2.27 | 3.37 | 1.77 | 3 | 0.308 | 0.797 | -0.562 | -0.558 | -0.108 | -0.354 | -0.235 | -0.162 | -0.337 | -0.367
2 | CCAGACAGGTGAGAAGGTAGCTCAGCCTCGATTA | -0.337 | -0.342 | -0.166 | -0.33 | -0.763 | 0.0761 | 0.0523 | 0.0588 | -0.801 | -0.121 | 0.778 | 0.189 | -0.969 | -0.906 | 0.136 | -0.331 | -0.00345 | -0.134 | 0.0537 | 0.327
3 | CGAACTAGGTCAGAACTGGACAGTGAAGGATGAT | 0.671 | 0.375 | -0.326 | 0.262 | -0.439 | 3.26 | 5.1 | 4.49 | 1.77 | 3.68 | 6.94 | 7.08 | 2.69 | 3.66 | 1.37 | 0.313 | -0.282 | 0.591 | -0.224 | 2.71
4 | ATCGAAAGGGCGAAGGTGAGTATACCCACCCGAA | 0.199 | 0.432 | -0.538 | 0.0351 | -0.165 | 1.72 | 1.93 | 2.33 | 0.766 | 1.93 | -0.906 | 0.809 | 0.146 | -0.234 | 1.04 | 0.359 | -0.166 | 1.03 | -0.384 | 1.94
5 | TAGCCTAGGTCATGCGGGCCAGTACAGTGTCGGC | 4.21 | 2.99 | 0.179 | 1.48 | -0.174 | 3.65 | 2.42 | 2.56 | 0.126 | 1.61 | 1.55 | 2.81 | 0.187 | -0.334 | 1.24 | 1.55 | -0.513 | 2.47 | -0.899 | 3.61
6 | TCTTGTAGCTCAGCAGGTTAAGAAAGCTGGCCAA | -0.369 | -0.138 | -0.851 | -0.1 | -0.79 | 0.495 | -0.935 | 0.729 | 1.58 | 1.27 | 0.777 | -0.372 | -0.853 | -0.876 | -0.753 | -0.26 | -0.524 | -0.108 | -1.11 | -0.157
7 | TTACCAAGGTGAGCTGAGGTTGTTGATCCAACTC | 0.871 | -0.206 | -0.484 | -0.269 | -1.04 | 0.271 | -0.354 | 0.187 | -0.357 | -0.0442 | 1.22 | 1.51 | -0.399 | -0.245 | -0.248 | 2.03 | -0.915 | 0.168 | -0.951 | 0.78
